From PubChem BioAssay AID425 (Sanford-Burnham Center for Chemical Genomics, 2006)
Where “and” joins values, the source holds several entries; their conditions need not be identical. Equal entries are not always repeated. The campaign covered roughly 110,000 compounds. About 190 (0.17%) were called active. No stated cut-off is given here; in the data, active means inhibition above about 50%; inactive means the rest. The full list was thinned out, with actives kept by preference. Results with a measured potency or affinity are listed apart.

target: Dual specificity protein phosphatase 6 (Rattus norvegicus) (UniProt Q64346); assay: MKP-3 phosphatase inhibitors, primary screen, biochemical, rat enzyme, in vitro (AID 425); settings: recombinant MKP-3 phosphatase activity, fluorescence; at 20 µM; stronger effect = higher value;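 further: plate controls were vehicle for no effect and reference inhibitor for full effect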
Sequence (Q64346 whole entry, looked up): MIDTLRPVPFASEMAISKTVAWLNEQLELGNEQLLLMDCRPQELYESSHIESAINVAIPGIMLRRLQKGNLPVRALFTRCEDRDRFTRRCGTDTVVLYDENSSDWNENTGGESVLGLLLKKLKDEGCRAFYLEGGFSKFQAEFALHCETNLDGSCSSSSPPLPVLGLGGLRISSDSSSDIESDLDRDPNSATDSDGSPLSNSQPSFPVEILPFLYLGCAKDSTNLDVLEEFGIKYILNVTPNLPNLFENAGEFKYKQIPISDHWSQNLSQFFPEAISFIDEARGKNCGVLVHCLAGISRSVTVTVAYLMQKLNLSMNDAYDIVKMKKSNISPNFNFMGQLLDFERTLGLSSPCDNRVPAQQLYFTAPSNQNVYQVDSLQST

inhibition, inactive:
Cc1ccc(S(=O)(=O)/N=C2/C=C(Sc3nnnn3-c3ccccc3)C(=O)c3ccccc32)cc1 27.3%
Cc1ccc(C)n1-c1ccc(Br)cc1C(=O)O 0.2%
CN(C)CCCNC(=O)c1cccc(F)c1 -3.1%
COc1ccc(C2C(C(=O)OC(C)C)=C(C)N=c3s/c(=C/c4c[nH]c5ccccc45)c(=O)n32)cc1 (configuration not stated) 3.4%
O=C(NN=C1CCN(Cc2ccccc2)CC1)c1sc2ccccc2c1Cl 0.3%
Cc1ccc(C)n1-c1cc(C(=O)O)ccc1O 32.6%
CCC(=O)N1CCc2cc(Br)cc(S(=O)(=O)N3CCN(C(=O)c4ccco4)CC3)c21 4.6%
CC(C)(C)c1ccc(OCC(=O)NC2CCS(=O)(=O)C2)cc1 (configuration not stated) 3%
O=C1C(Nc2ccc(Cl)cc2)=C(N2CCOCC2)C(=O)c2ccccc21 2%
CC(Oc1ccc(Cl)cc1Cl)C(=O)N1CCN(Cc2ccccc2)CC1 (configuration not stated) -0.2%
O=C1NN(c2ccccc2)C(=O)/C1=C/c1ccc(-c2ccccc2[N+](=O)[O-])o1 16%
CC(=O)Nc1ccc(S(=O)(=O)NN2C(=O)c3ccccc3C2=O)cc1 2.6%
COc1ccc(NC(=O)c2ccco2)cc1NC(=O)c1ccco1 0.7%
O=C(c1ccc(N2CCN(C(=O)c3ccccc3)CC2)cc1)c1cccc(F)c1 4.8%
CCOC(=O)c1c(C)[nH]c(/C=C(/C#N)C(N)=NCc2ccccc2)c1O 1.3%
Cc1onc(-c2ccccc2)c1C(=O)NCCNc1c(Cl)cccc1[N+](=O)[O-] 3.9%
O=C(c1ccccc1)c1cc(Cl)ccc1N=Cc1ccc([N+](=O)[O-])s1 0.8%
COc1ccc(C2NC(=S)NC(C)=C2C(=O)Nc2ccccc2)c(OC)c1 (configuration not stated) 1.7%
O=C(NCC1CCCO1)c1cc2nc(-c3ccco3)cc(C(F)(F)F)n2n1 (configuration not stated) 0.3%
COc1ccc(NC(=O)C2CCC(C)(C(=O)O)C2(C)C)cc1 (configuration not stated) -6.7%
O=C(NCC1CCCO1)c1ccc(Cl)cc1 (configuration not stated) -0.2%
Cc1ccccc1N1C(=O)/C(=C\c2cccs2)SC1=S 0.2%
COc1ccc(CCCc2nnc(SCC(=O)Nc3ncc(C)s3)o2)cc1 -9.2%
O=C1c2ccccc2-c2onc3c(Cl)cc(Sc4ccccc4)c1c23 3.9%
CN=C(Nc1ccc(F)cc1)SC1CC(=O)N(c2ccccc2F)C1=O (configuration not stated) 1.3%
Cc1cc(C)n(C(=O)Nc2ccccc2)n1 4.3%
Cc1c(Cl)cccc1N=C1NC(=O)/C(=C/c2ccc(OC(C)C)cc2)S1 3.5%
O=S(=O)(O)c1cccc2c(N=Cc3cc(Cl)cc(Cl)c3O)cccc12 0.7%
O=C(O)c1cc(-c2ccc(C=C3C(=O)c4ccccc4C3=O)o2)ccc1O 47.2%
O=C1CCCC2=C1C(c1ccc(Cl)cc1)Nc1ccccc1N2 (configuration not stated) 0.4%
O=C(Cn1c(NCCCO)nc2ccccc21)c1ccco1 -11.1%
Cc1cc(=O)n2[nH]c(C)c(-c3ccc(Cl)cc3)c2n1 -8.5%
Cc1ccc(/C(O)=C(\C#N)c2nc3ccccc3[nH]2)cc1 5.3%
CN(C)c1ccc(C(C2=C(O)CC(C)(C)CC2=O)C2=C(O)CC(C)(C)CC2=O)cc1 3.2%
COC(=O)c1ccc(Nc2ncnc3c2cnn3-c2cccc(C)c2)cc1 -5%
CC1=C(C(=O)Nc2cccc(C)c2)C(c2cc(Br)ccc2O)NC(=O)N1 (configuration not stated) -0.3%
O=c1[nH]c2c(n(C3CCCCC3)c1=O)CCC2 -11.2%
O=C(O)/C=C/C(=O)Nc1ccc(NC(=O)c2ccccc2)c(Cl)c1 1.5%
Oc1cccc(C=Nc2ccc(Cl)c(Cl)c2)c1 -1.5%
COc1ccc(-c2cc(C(=O)N/N=C(\C)c3ccc([N+](=O)[O-])cc3)[nH]n2)cc1 4%
Cc1ccccc1S(=O)(=O)N=C1C=CC(=O)C(Cl)=C1 3.1%
Cc1cc(C)n(C(=O)CNC(=O)c2ccco2)n1 1.1% and -4%
Cc1ccc(-c2ccc(C=C3C(=O)NC(=O)NC3=O)o2)c(Br)c1 26.6%
O=C1NC(=O)/C(=C\c2ccccc2Cl)S1 -2.9%
Cc1ccc(OCC(=O)N(Cc2ccc(N(C)C)cc2)C2CCS(=O)(=O)C2)cc1 (configuration not stated) -8.2%
Cc1cc(O)c2c(-c3ccccc3)cc(=O)oc2c1 -1.9%
N/C(=N\OC(=O)c1ccccc1I)c1cccnc1 -4%
C=C(C)Cn1c(SCC(=O)NN)nnc1-c1ccc(Br)cc1 2.7%
c1ccc(-c2noc(C34CC5CC(CC(C5)C3)C4)n2)nc1 -5.1%
CN(C)c1ccc(C=Nc2ccc(N(C)C)cc2)cc1 -3.9%
O=C(CN1CCCCCC1)Nc1cccc2c1OCO2 0.2% and -9.3%
COc1ccc(-n2c(O)c(/C=C3\C=CC=N3)c(=O)[nH]c2=O)cc1 2.1%
O=C1OCCC1Sc1nc2ccccc2[nH]1 (configuration not stated) -11%
Cc1ccc(-c2nc(NC(=O)CSc3nnc(C)s3)ns2)cc1 6.1%
OCCCc1nc2ccccc2n1Cc1ccc2ccccc2c1 3.2%
O=C(c1ccc(S(=O)(=O)NCC2CCCO2)cc1)N1CCc2ccccc21 (configuration not stated) 8.3%
O=c1c[n+]([O-])c2ccccc2n1OCc1ccccc1 0%
COc1ccc(CN2C(=O)C(O)(CC(=O)c3c(C)n[nH]c3C)c3ccccc32)cc1OC (configuration not stated) -1.9%
Cc1ccccc1N(CC(=O)N1CCc2ccccc2C1)S(C)(=O)=O 2.4%
CCOc1ccc(NCC(=O)N/N=C/c2cc([N+](=O)[O-])ccc2O)cc1 5.2%
CCOC(=O)Cc1csc(NC(=O)CN(C)S(=O)(=O)c2cccc3cccnc23)n1 -9.4%
CN(C)c1ccc(/C=C/C=C/c2cc[n+](CCCS(=O)(=O)[O-])cc2)cc1 5%
N#Cc1c(N2CCCCC2)nc(N2CCCCC2)c2c1CCN(Cc1ccccc1)C2 3.8%
CCc1ccc(-n2c(C)cc(/C=N/NC(=O)c3cccnc3)c2C)cc1 6.1%
O=C(O)c1ccc(CN2CCOCC2)cc1 1.1%
CCOC(=O)c1c(C)n(C)c2ccc(OC(C)C(=O)OC)cc12 (configuration not stated) -3.4%
O=C(O)C1Nc2c(C(=O)N3CCOCC3)cccc2C2C=CCC12 (configuration not stated) 0.2%
Cc1ccc(-n2ncc(C(=O)N3CCc4ccccc4C3)c2NC(=O)c2ccco2)cc1C -7.8%
COc1ccc(C(=O)/C=C/c2c(Cl)cccc2Cl)cc1 10.2%
Cc1c(C)n(O)c2ccc3nonc3c12 2.7%
C=CCOc1ccc(/C=C2\C(=O)NC(C)=C2C(=O)OC)cc1OC 3%
CCn1cc(C(C)NC(=O)COc2ccc(Cl)cc2C)c(C)n1 (configuration not stated) -4%
CCC(=O)Nc1c(C#N)c2nc3ccccc3nc2n1-c1ccc(C)cc1 1.4%
COc1ccc(N(Cc2cc3ccc(C)cc3[nH]c2=O)C(C)=O)cc1 -3.9%
CCN(CC)CC(=O)Nc1c(Br)ccc2c1OCO2 -11.8%
CCOc1ccc(N2C(=O)/C(=C/c3ccc(OCc4cccc(C(=O)O)c4)cc3)C(=O)NC2=S)cc1 -1.9%
O=C1NC(=S)N/C1=C/c1cc2c(cc1Cl)OCO2 0.8%
O=C1CC(c2cccs2)CC2=C1C(c1ccsc1)Nc1ccccc1N2 (configuration not stated) -0.1%
Cn1cccc1Cc1nnc(SCC(=O)Nc2nc3ccccc3s2)n1CCc1ccccc1 -4.6%
O=C1N=c2ccccc2=C1c1sc(=Nc2ccccc2)n(-c2ccccc2)c1O -2%
COc1cc2c(C#N)c(N3CCOCC3)nc(N)c2c(N)n1 -5.5%
Oc1ccc(Br)cc1C=Nc1ccc(Cl)c2cccnc12 14.2%
COCCn1c(SCC(=O)Nc2cccc(OC)c2)nnc1-c1ccc(Cl)cc1 -2.5%
CN(C)CCC(=O)c1ccc(O)cc1 3.3%
CCCOc1ccc(C2/C(=C(/O)c3ccccc3)C(=O)C(=O)N2CCCN(C)C)cc1OC (configuration not stated) -0.5%

inhibition, active:
Oc1c(Br)ccc(Cl)c1C=Nc1cccc2nsnc12 117%
O=C1C=CC(=O)c2c1c(-c1ccccc1)nn2-c1ccccc1 63.4%
O=C1NC(=O)/C(=C/c2ccccc2[N+](=O)[O-])S1 79.4%
O=C1c2ccccc2-c2onc3ccc(Oc4ccc(Cl)cc4)c1c23 92.2%
Cc1c(NC(=O)COc2ccccc2[N+](=O)[O-])cccc1-c1nc2ncccc2o1 59.4%
Cc1cc(I)c2c(c1)C1C=CCC1C(C(=O)O)N2 (configuration not stated) 103%
O=C1N=c2ccccc2=C1c1s/c(=N/N=C2/C(=O)Nc3ccccc32)n(-c2ccc(O)cc2)c1O 69.8%
O=C1NC(=S)N(c2ccccc2F)C(=O)/C1=C/c1ccc(OCc2cccc(C(=O)O)c2)cc1 68.5%
CC(C)(C)C1=CC(N)=C(C(C)(C)C)C(=O)C1=O 86.4%
Cc1ccc(S(=O)(=O)/N=C2\C=C(Sc3ncn[nH]3)C(=O)c3ccccc32)cc1 98.1%
O=C1/C(=C/c2ccccc2[N+](=O)[O-])SC(=S)N1Cc1ccco1 84.3%
Cc1ccc(C)n1-c1ccc(C(=O)O)c(O)c1 101%
CC(C)c1ccc(N2C(=O)NC(=O)/C(=C/c3ccc(Br)o3)C2=O)cc1 58.6%
Cc1ccc(N=C2NC(=O)/C(=C/c3ccc(O)c([N+](=O)[O-])c3)S2)cc1Cl 82.6%
CCOc1ccc(N2C(=O)/C(=C/c3ccc(I)o3)C(=O)NC2=S)cc1 107%
COc1cccc2c(Cl)c(CC=C(Cl)Cl)c(C)nc12 74.2%
Cc1ccc(C(=O)O)cc1-n1c(C)ccc1C 59%
